# Source: ChEMBL document CHEMBL4513216, “Probing the Open Global Health Chemical Diversity Library for Multistage-Active Starting Points for Next-Generation Antimalarials” (ACS Infect Dis, 2020)
# In all, about 69,000 compounds went through this assay and about 8,600 (12%) showed an effect of 50% or more. The sample as a whole holds a higher share of strong results than the screen did.
# System: Plasmodium berghei
# Assay: Screen against P. berghei liver stage (PbLuc), transformed with Luciferase, at 10uM
# Type: functional, HepG2
# Details: tested at 10 uM
row,Compound,INHIBITION
1,CC(C)CNC(=O)Cc1cnc(-n2cccc2)s1,28.3%
2,Cc1ccc(S(=O)(=O)NC[C@H]2OC[C@@H](NCc3ccccn3)[C@@H]2O)cc1,38.9%
3,CN(Cc1ccco1)C1CCC12CCN(C(=O)C1CCOCC1)CC2 (stereo not given),43.2%
4,CN(C)S(=O)(=O)c1ccc(-c2nc(C#N)c(NC3CC3)o2)o1,15.4%
5,Cn1cc(N2CC3(COCCN(Cc4nccs4)C3)OCC2=O)cn1 (stereo not given),56.7%
6,COCC(=O)N1Cc2nccn2CC(COc2cccnc2)C1 (stereo not given),29.3%
7,Cc1cc(C(F)F)nn1CC(=O)NCc1nccn1C,8.32%
8,CC(=O)NCCC(Cc1ccccc1)c1ccco1 (stereo not given),-24.6%
9,COc1ccc(N2CCN(Cc3nc(CSC)no3)C(C)C2=O)cc1 (stereo not given),-0.55%
10,COc1ccc(CN2CCCn3nnc(COCC4CC4)c3C2)cc1,16.8%
11,CN(C)C(=O)CN1CCCN(CC2CCOc3ccccc3C2)CC1 (stereo not given),75.2%
12,CC(C)N(C)Cc1cnc2n1CCN(C(=O)Cc1ccccn1)C2,24.3%
13,O=C(c1cncc(NCC2COc3ccccc3C2)n1)N1CCCC1 (stereo not given),33.7%
14,Cc1cc2[nH]cc(C(=O)N3CCCCC3c3ccc(F)cc3)c(=O)n2n1 (stereo not given),17.8%
15,COc1cc(C(=O)Nc2nc(C)no2)cc(OC)c1Br,91.4%
16,Cn1cccc1C(=O)N1CC[C@H]2[C@H]1CCN2CC1CCOCC1,27.5%
17,CCc1nnc(CN(C)C(=O)CN2CC(c3ccccc3)CC2=O)o1 (stereo not given),62.4%
18,O=c1c2ccccc2nc2n1C(CSc1cccc(C(F)(F)F)c1)CN2 (stereo not given),37.8%
19,CCCS(=O)(=O)N1C[C@@H]2C[C@H](C(=O)Nc3cccnc3)[C@H](C1)O2,34.6%
20,Cc1cn2c(n1)CCC(NC(=O)CCC1CC1)C2 (stereo not given),26.9%
21,Cc1c(C)n(Cc2ccccn2)c2nc3c(c(N)c12)CCCC3,58.4%
22,COc1cc(C(=O)NC(C)(C)CN2CCN(C)CC2)c2ccccc2n1,28.05%

row,Compound,INHIBITION
1,Cc1ccc([C@]2(O)CC[C@H]3CN(Cc4cc(C)c(O)c(C)c4)C[C@H]32)nc1,45.5%
2,CSc1nc2cc(C)n(CC(N)=O)c2c(=O)n1CC(C)C,42.3%
3,CCn1c(C)nnc1SCCNc1cc(COC)ncn1,8.51%
4,CN(C)S(=O)(=O)N1CCC(c2cccc(Cc3ccccc3Cl)n2)CC1,96%
5,CS(=O)(=O)N1CCOCC2(CCN(Cc3ccc[nH]3)CC2)C1,57.1%
6,O=C(NCc1cccc(F)c1)Nc1ccn(CCN2CCOCC2)n1,40.5%
7,COc1ccc(OC2CCN(C(=O)c3cnc(C)s3)CC2)cc1,30.8%
8,CCn1cc(C(=O)Nc2cc(C(=O)OC)ccc2C(=O)OC)cn1,13.3%
9,Cc1nc(C)n(CC2CCCN2Cc2nc(N)c3ccccc3n2)n1 (stereo not given),59.7%
10,Cc1ccc(N2CCN(C(=O)COc3ncccn3)CC2)nn1,-38.7%
11,Cc1ccsc1CN(C)C(=O)c1cc2c([nH]c1=O)CCCC2=O,-1.95%
12,CN(Cc1cn2c(n1)CN(C(=O)C1CCOCC1)CC2)Cc1ccco1,-8.94%
13,CCn1c(SCC(N)=O)nnc1C(C)NC(=O)c1ccc(Cl)cc1 (stereo not given),31.6%
14,COc1ccc2cc(NC(=O)CCNc3nc(C)cc(C)n3)cnc2c1,73%
15,CCOc1c(Br)cc(CNCCc2nnc3n2CCCCC3)cc1OC,55.4%
16,CCc1ccc(NC(=O)C2OC(c3cccs3)=NN2C(C)=O)cc1 (stereo not given),52.1%
17,Cc1ccoc1C(=O)NCC(c1ccccc1Cl)N1CCOCC1 (stereo not given),30.5%
18,COC[C@@]12CCO[C@@H]1CCN(Cc1ccc(C)s1)C2,55.7%
19,Fc1ccc(CN2CCC(c3nccnc3-n3ccnc3)CC2)cc1,37%
20,CCN1CCn2c(C)cnc2C12CCN(C(=O)C(C)C)CC2,-40.5%
21,COCCN(Cc1cnn(C)c1)CC1CCN(C(C)C)CC1,33.7%
22,c1ccc2oc(CCCN3CCCC3c3noc(C4CC4)n3)nc2c1 (stereo not given),9.54%

row,Compound,INHIBITION
1,Cc1ccnc(OCC(=O)N2CCN(c3ncccn3)CC2)n1,-17.8%
2,CC(c1nc(C2CC2)no1)N1CCc2c(ncn2C2CC2)C1 (stereo not given),17%
3,O=C1CCC2(CCN(c3cccc(C(F)(F)F)n3)CC2)CN1CCO,47.9%
4,O=C(NCc1ccccc1F)N1CCCCC1C1OCCO1 (stereo not given),-6.88%
5,O=C(c1cncc(F)c1)N1CCC(c2ncc[nH]2)CC1,31.2%
6,Cc1ccc(CN2CCC[C@]3(C(=O)O)CN(C)C[C@@H]3C2)s1,6.79%
7,Cc1cc(C)c2c(NCC3(O)CCCCC3)ncnc2n1,36.6%
8,O=C(c1cccnc1N1CCN(CCO)CC1)N1CCCC1,43.6%
9,CCc1nc(CC)n(CC(=O)NCc2cccc(C)c2)n1,13%
10,CN1CCOC(CNCc2cccc(OCC(F)(F)F)c2)C1 (stereo not given),21.7%
11,COc1cccc2c1OCC(C(=O)NCCc1nnc(N)s1)C2 (stereo not given),43.4%
12,Cc1cnn(CC2CCCN2C(=O)Cc2c(C)nc(C)[nH]c2=O)c1 (stereo not given),31.8%
13,CC(C)OCCN1CCC(C(=O)c2cc(F)ccc2F)CC1,-13.5%
14,COCCN(C/C=C/c1ccccc1)Cc1nccs1,-12.6%
15,COc1ccc(C2=CCN(C(=O)CN(C)S(C)(=O)=O)CC2)cc1,-11.4%
16,CO[C@@H]1CCN(Cc2c(C)noc2C)[C@@H]2CN(Cc3ccco3)C[C@@H]21,35.5%
17,Cc1ncc(CNC2CCc3nc(C(C)C)nn3C2)s1 (stereo not given),24.7%
18,CC(C)CCC(=O)NCc1ccc(N2CCCCC2)cc1,15.5%
19,Cc1cc(C2CCCN(Cc3noc(Cc4ccccc4)n3)C2)n[nH]1 (stereo not given),-10.8%
20,CC(C)n1cnnc1CN(C)C(=O)C1CCCN(CC(N)=O)C1 (stereo not given),4.25%
21,O=C(C1CC1)N1CCN(C(=O)C2CC(=O)N(c3ccccc3Br)C2)CC1 (stereo not given),-56.4%
22,Cc1ccc(CN2Cc3ccccc3OC3(CCC(CO)CC3)C2)s1 (stereo not given),67.9%

row,Compound,INHIBITION
1,Cc1nnc([C@@H]2C[C@H]3CN(C(=O)c4c(C)noc4C)C[C@H]3O2)[nH]1,12.7%
2,CCOc1cccc(CCNC(=O)Cc2ccn[nH]2)n1,61.8%
3,Cc1nc(C2CCCN(C(=O)c3ccoc3)C2)no1 (stereo not given),11.6%
4,COc1ccc(C2=Nn3c(CN)nnc3-c3ccccc3C2)cc1,64%
5,O=c1occ(CN2CCSCC2)c(O)c1CN1CCCC1,4.93%
6,O=C(c1cnc(O)cc1O)N1CCCC(CCc2ccccc2F)C1 (stereo not given),15.8%
7,CNS(=O)(=O)c1ccc(CNC(=O)C2CCCO2)cc1 (stereo not given),54.3%
8,Cn1ccnc1NC[C@@H]1CCC[C@@H]2CN(Cc3nccs3)C[C@@H]21,29%
9,CCN(Cc1ccco1)C(C)c1nc(C(C)C)no1 (stereo not given),-165%
10,COc1ccc(CN2CCc3c(nc(-c4ccccn4)[nH]c3=O)C2)cc1,-11.7%
11,Cn1nccc1-c1ccc2nc(C3CCN(CC4CC4)CC3)nn2c1,38.2%
12,CN1CCN(CC2CCN(C(=O)CCC3CCCCC3)CC2)CC1,21%
13,CC(=O)N1CCN(C(=O)c2csc(-c3ccc(C)cc3C)n2)CC1,17%
14,Cc1ccc(CN2CCc3c(CN(C)C)n[nH]c3C2)s1,13.7%
15,O=S(=O)(c1cccc(F)c1)N1CCCCC1c1ccn[nH]1 (stereo not given),27.8%
16,CC(C)CNC(=O)c1sccc1-n1cnnn1,32.3%
17,COCCN1CCC(CN(CC2CCCO2)C(=O)C2CCOCC2)CC1 (stereo not given),29.9%
18,CC(c1ccccn1)N(C)Cc1ccc(-n2ccnc2)cc1 (stereo not given),37.6%
19,CN1CCN(S(=O)(=O)NCC2COc3ccccc3C2)CC1 (stereo not given),-22.1%
20,Cn1cc(-c2nc(C3CCN(S(C)(=O)=O)CC3)cc3c2ncn3C)cn1,15.7%
21,COCC1CC2(CCN(c3ccccn3)CC2)CN1C(C)C (stereo not given),64.7%
22,CCOC(=O)c1sc2ccsc2c1CNC(=O)C(C)OC (stereo not given),17.8%

row,Compound,INHIBITION
1,CC(O)(CNC(=O)NCCc1ccc2c(c1)CCO2)c1ccsc1 (stereo not given),30.8%
2,FC(F)(F)c1cc(C2CCNCC2)nc(-c2ccsc2)n1,1.62%
3,CCCC(=O)N1CCCCC1c1nc(N(C)C)ncc1-c1cc(C)no1 (stereo not given),23.1%
4,CCN1CCC(N2CCC(C(=O)N(C)C)CC2)CC1,15.6%
5,c1ccc(-c2noc(CCNC3CCOC4(CCOCC4)C3)n2)nc1 (stereo not given),-37.8%
6,Cc1ccccc1-c1noc(CN2CCc3nn(C)c(=O)cc3C2)n1,7.08%
7,CN(C)C(=O)[C@H]1C[C@H]2CN(CCc3ccccc3)C[C@@H]1O2,66%
8,CCN(CCCNc1ncnc2cc(F)c(F)cc12)S(C)(=O)=O,-4.93%
9,Cc1cc(N(C)C)nc(C2(C)CCCN2C(=O)c2ccccc2)n1 (stereo not given),15.9%
10,O=C(CN1CCN(CC2CCOc3ccccc3C2)CC1)N1CCCC1 (stereo not given),16.1%
11,CCn1ncc2c1C(COC)N(C(=O)c1ccc3c(c1)OCO3)CC2 (stereo not given),-33%
12,O=C(NCCc1ccn(-c2ccccc2)n1)N1CCCC(O)C1 (stereo not given),-16%
13,c1ccc(-c2nnc3n2CCN(Cc2ccc4c(c2)OCCO4)C3)cc1,33.7%
14,CCC(C)NC(=O)CCn1ccc(C)n1 (stereo not given),-5.77%
15,Fc1ccc(CN2CCC3(CCN(Cc4nccs4)CC3)C2)cc1,21.7%
16,CN1CCOCC2(CCCN(C(=O)c3ccc(-n4cccc4)cc3)C2)C1 (stereo not given),50.9%
17,CCCNC(=O)CN1CCOC(CC)C1 (stereo not given),61.3%
18,CC(C)(C)n1ncc(NCc2ccccc2)c(Cl)c1=O,61.1%
19,c1cnc(N2CCCC(c3n[nH]c4ncccc34)C2)nc1 (stereo not given),-27.1%
20,CCOc1ccc(C(=O)CCC(=O)N(C)Cc2nc(C)c[nH]2)cc1C,63.4%
21,COc1ccc(NC(=O)C2OC(c3cccs3)=NN2C(C)=O)cc1 (stereo not given),28.3%
22,O=C(COCc1nc(-c2ccncc2)no1)N1CCCCC1,-19.7%
